Pf growth 48h – inhibits P. falciparum growth in the first generation, 48 h; P. falciparum luciferase growth in erythrocytes, 48 h; Potency, µM (series often up to 28.7 µM), usual class: inhibitors; actives 5.9% (n = 310,000); AID 504832
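Luciferase-expressing parasites in RBCs, 2% Hct / 0.1% parasitemia final; RPMI 1640 + 0.5% Albumax; 37 C, 5% CO2, one generation; luminescence read-out, lower signal = inhibition.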
Sm TGR inh – S. mansoni TGR enzyme inhibition; Potency, µM (highest dose often 114 µM), hits mostly inhibitors; AID 485364; Q962Y6; purified TGR, DTNB reduction, TNB absorbance 405 nm; actives 3% (n = 360,000); further: nearly all actives have a fitted effect of over 60% in size
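Kinetic colorimetric format: TGR-catalysed, NADPH-driven DTNB reduction monitored via TNB absorbance. Enzyme dispensed at 20 nM; compound exposure 15 min at room temperature before reaction start.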
AMA1 RON2 block – inhibitors of Plasmodium falciparum AMA1-RON2 interaction. AlphaScreen AMA1-biotinylated RON2 peptide binding. Potency, µM (highest dose often 58.2 µM), actives largely listed as inhibitors. actives 0.2% (n = 360,000). AID 720542; further: nearly all actives have a fitted effect of over 45% in size
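AMA1 (3D7) with his tag at 25 nM final met compounds first, then biotinylated RON2 peptide at 25 nM; detection used donor plus acceptor beads, 10 µg/mL apiece, read by AlphaScreen after 30 min at room temperature.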
NS1 function inh – inhibitors of influenza NS1 protein function; Potency, µM (top dose mostly 46.1 µM); actives 0.4% (n = 270,000); AID 2326; calls by dose curve; further: actives are rising curves; nearly all actives have a fitted effect of over 50% in size
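Growth recovery, yeast-based: influenza A NS1 expressed in S. cerevisiae causes slow growth, and suppressors are detected by OD600. The parent strain without NS1 is used as positive control.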
Pf growth 96h – P. falciparum growth inhibition at 96 hours; P. falciparum luciferase reporter growth, 96 h; Potency, µM (titrated, usually from 28.7 µM), most hits filed as inhibitors; actives 6.9% (n = 320,000); AID 504834
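Infected RBCs, 2% Hct / 0.05% parasitemia final; luciferase-reporter P. falciparum; cpd 96 h, 37 C, 5% CO2; luciferase detection reagent; luminescence.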
Large screens that a line does not name were inactive. An excerpt weighted towards active compounds, which were near 11% of everything screened. Unless noted, the call rests on the fitted dose curve; in most records, active means well fitted curve in the direction sought with a large enough effect; inconclusive means small, poorly fitted or top-dose-only effect, or another doubt; inactive means no such curve, though single readings can be large; an effect the other way counts as inactive or inconclusive.

CCCCCCn1ccc(=N)cc1	Pf growth 48h 3.29µM, Pf growth 96h 0.465µM
COc1ccc(CN2CCN(Cc3ccco3)CC2)c(OC)c1	NS1 function inh inconclusive (no result: Pf growth 48h)
COC(=O)c1cccc(NC(=O)c2cccc(-n3cnnn3)c2)c1	none (no result: Pf growth 48h, Sm TGR inh, NS1 function inh, Pf growth 96h)
COc1ccc2nc(C)cc(SCC(=O)N/N=C/c3c(OC)ccc4ccccc34)c2c1	none
CC/C(=N\NC(=O)c1nnn(-c2nonc2N)c1CN(C)c1ccccc1)c1ccccc1	none
Cc1ccc(NC(=O)CCN2C(=O)c3ccccc3Sc3ncccc32)c(Cl)c1	none (no result: Pf growth 48h, AMA1 RON2 block, NS1 function inh, Pf growth 96h)
COc1ccc(NC2=C(C(C)=O)C(c3ccccc3)C(C(C)=O)C(C)(O)C2)cc1 (stereo unspecified)	none
O=[N+]([O-])c1cccc(S(=O)(=O)NCCc2cccs2)c1	Pf growth 96h 10µM
CC(=O)Nc1cccc(C(=O)OC2CCOC2=O)c1 (stereo unspecified)	Pf growth 48h inconclusive
CCOC(=O)c1c(C)nc2sc3c(=O)n(-c4ccc(C(C)=O)cc4)nnc3c2c1-c1ccc(Cl)cc1	none
Cc1cc(=O)[nH]c(SCC(=O)N2CCN(C(c3ccccc3)c3ccccc3)CC2)n1	Pf growth 48h 13µM
COc1ccc(C(NC(=O)/C=C/c2ccco2)c2ccc(OC)c(OC)c2)cc1OC	Sm TGR inh 8.9µM, Pf growth 96h inconclusive
Cc1cc(C)cc(OCC(=O)Nc2cnn(CCCC(=O)O)c2)c1	Pf growth 96h inconclusive
COc1ccc(NC(=O)Cn2c(=O)n(Cc3ccccc3Cl)c(=O)c3cc(OC)c(OC)cc32)cc1	none (no result: Pf growth 48h, AMA1 RON2 block, NS1 function inh, Pf growth 96h)
Nc1c(C(=O)CSc2nnc(COc3ccc(Cl)cc3)o2)c(=O)[nH]c(=O)n1C1CC1	Pf growth 48h inconclusive, Pf growth 96h 10µM (no result: NS1 function inh)
Cc1c(CN2CCc3c([nH]c4ccccc34)C2C2CCCCC2)cnn1C (stereo unspecified)	Pf growth 48h inconclusive, Pf growth 96h 5.9µM
CCC1=Nc2cc(C(=O)NCc3ccco3)ccc2Sc2ccccc21	Pf growth 48h 7.4µM, Sm TGR inh inconclusive, NS1 function inh inconclusive
CC(=O)Nc1ccc(C(C#N)c2ccccc2)cc1 (stereo unspecified)	none
COc1cc2c(cc1OC)-c1cc(OCc3ccccc3Cl)nc(=O)n1CC2	Pf growth 96h inconclusive (no result: Pf growth 48h)
CCC(C)(C)n1nnnc1C(c1ccc2ncccc2c1)N1CCN(c2nc3ccccc3s2)CC1 (stereo unspecified)	Pf growth 48h 5.2µM
CCCN1CCN(CCNC(=O)Nc2cc(OC)cc(OC)c2)CC1	none (no result: Pf growth 48h, AMA1 RON2 block, NS1 function inh, Pf growth 96h)
CCOC(=O)CCc1nc2ccccc2[nH]c1=O	none
O=C(Nc1ccc(Br)cc1F)c1ccc2nc(CCc3ccccc3)oc2c1	none (no result: Pf growth 48h, AMA1 RON2 block, NS1 function inh, Pf growth 96h)
Cc1oc(=O)c(NC(=O)c2ccccc2)cc1C(=O)c1ccccc1	Sm TGR inh 22µM
CCCSc1ccc([C@H]2N[C@@](C)(C(=O)OC)[C@H]3C(=O)N(C)C(=O)[C@@H]23)cc1OC	Pf growth 48h inconclusive (no result: NS1 function inh)
CCN(CC)CCn1c2ccccc2c2nc3ccccc3nc21	Sm TGR inh 50µM
Cc1ccc(NC(=O)c2cc(N3C(=O)C=CC3=O)ccc2N2CCOCC2)cc1	Sm TGR inh 0.71µM
O=C(CSc1ncnc2c1oc1ccccc12)NCc1ccco1	Sm TGR inh 28µM
C/C(=N\NC(=S)NC(C)C)c1ccccc1	Pf growth 48h inconclusive, Sm TGR inh 0.398µM
CCOCC(=O)Nc1nc2ccccc2s1	Sm TGR inh 35.5µM, Pf growth 96h 14.7µM
Cc1cc(C(=O)Nc2ccon2)cs1	Pf growth 96h inconclusive
N#Cc1cnc(Sc2ccccc2)nc1	Pf growth 48h inconclusive, Pf growth 96h 0.033µM (no result: NS1 function inh)
Cc1cc(C(=O)CN2C(=O)NC3(CCCc4ccccc43)C2=O)c(C)n1Cc1ccccc1 (stereo unspecified)	Pf growth 96h 1.2µM (no result: Pf growth 48h)
Cc1cc(NC(=O)C2CCCCC2)nc2c1c(=O)oc1ccccc12	Pf growth 96h 6.57µM
O=C(Nc1ccc(F)cc1)Nc1sccc1-c1nc2ccccc2s1	Pf growth 48h 8.3µM, Pf growth 96h inconclusive
Cc1ccc(NC(=O)c2ccc(NCCc3ccccc3)c([N+](=O)[O-])c2)cc1F	Pf growth 96h 8.3µM
O=C(Cn1cnc2sc(-c3ccccc3)cc2c1=O)NCc1ccccc1	none (no result: Pf growth 48h)
N#CCC1c2ccccc2CCN1C(=O)Nc1cccc(C(F)(F)F)c1 (stereo unspecified)	Pf growth 48h inconclusive, Pf growth 96h inconclusive
Cc1cc(/C=C2/NC(=O)N(Cc3ccccc3F)C2=O)c(C)n1C(C)C	Pf growth 48h inconclusive, Pf growth 96h 10µM
CC(O)c1nc2ccccc2n1CC(=O)Nc1ccc(F)cc1Cl (stereo unspecified)	Pf growth 48h inconclusive (no result: NS1 function inh)
CCC1=Nc2cc(C(=O)NCc3ccco3)ccc2Sc2ccc(Cl)cc21	Pf growth 48h 1.5µM, Sm TGR inh inconclusive
CCCc1cc(=O)[nH]c(SCC(=O)N2CCN(S(=O)(=O)c3ccc(C)cc3)C2)n1	NS1 function inh inconclusive, Pf growth 96h 13µM (no result: Pf growth 48h)
CCn1nc(C)c(CNC(=O)C2CCC(=O)N(CCc3ccc(Cl)cc3)C2)c1C (stereo unspecified)	Pf growth 96h 9.3µM
O=C(CSc1n[nH]c(=O)n1-c1cccnc1)N1CCOCC1	none
CC1CCCCC1NC(=O)CN(C)S(=O)(=O)c1ccc2c(c1)c(=O)n(C)c(=O)n2C (stereo unspecified)	Pf growth 96h inconclusive
O=C(Nc1nc2ccccc2[nH]1)c1cccc([N+](=O)[O-])c1	none
COCc1[nH]nc2c1C(c1ccc(OC)cc1)C(C#N)=C(N)O2 (stereo unspecified)	Pf growth 96h 1.3µM
COc1ccc(CNC(=O)O[C@]23C[C@H]4C(=O)N(c5ccccc5)C(=O)[C@H]4C[C@@]2(O)CN(S(=O)(=O)c2ccc(C)cc2)C3)cc1OC	none (no result: Pf growth 48h, Sm TGR inh, NS1 function inh, Pf growth 96h)
C=CC[C@@H](CC(=O)N[C@H](CO)Cc1ccccc1)C(=O)NC[C@@H](OC(=O)[C@@H](CC=C)Cc1ccc(F)cc1)c1ccccc1	none (no result: Pf growth 48h, Sm TGR inh, NS1 function inh, Pf growth 96h)
N#Cc1c(-n2ncnc2-c2ccc(Br)cc2)sc2c1CCCCC2	none (no result: Pf growth 48h, AMA1 RON2 block, NS1 function inh, Pf growth 96h)
CC1O[C@@H](O[C@H](C)CC[C@@H](C)O)C(O)C[C@H]1O (stereo partly specified)	none (no result: NS1 function inh)

Source: PubChem
